Eight compounds from PubChem BioAssay (Tox21) can be followed below.

Several values for one entry are separate records, joined by “and”; a condition that tells them apart may be missing. Equal values may be shown once. Results filed as inconclusive are left out. Some structures have more than one record in an assay (separate samples or runs), and their calls can disagree. Activity calls are given as the source filed them. Unless noted, calls come from the whole dose curve.

A short description of assay [1]: Nuclear factor erythroid 2-related factor 2/antioxidant responsive element (Nrf2/ARE) small molecule agonists: qHTS cell viability counter screen in human keratinocytes (AID 1919968; active = well fitted curve in the direction sought with a large enough effect in the repeat runs; an effect the other way counts as inactive or inconclusive; note: nearly all actives have a fitted effect of over 55% in size). Put shortly:
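KeratinoSens HaCaT cells, 1,500/well, preincubated 5 h, then exposed to compounds in DMSO for 23 h at 37 C/5% CO2. Viability read as CellTiter-Fluor fluorescence after 1 h, in the same wells as the ARE-luciferase read.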

Assay [2] in a line: Nuclear factor erythroid 2-related factor 2/antioxidant responsive element (Nrf2/ARE) small molecule agonists: luciferase reporter gene qHTS assay in human keratinocytes (AID 1919969). Note: nearly all actives have a fitted effect of over 35% in size.
The target in assay [3] is Gonadotropin-releasing hormone receptor (Homo sapiens) (UniProt P30968). The assay is described as follows: Human gonadotropin-releasing hormone receptor (GnRHR) small molecule agonists, calcium flux assay in GnRHR-HEK293 cells (AID 1920063). Note: nearly all actives have a fitted effect of over 35% in size. The procedure, abridged:
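HEK293 cells stably expressing human GnRHR were dye-loaded for 1 h at 37 C. Compound was added in agonist mode and fluorescence (Ex/Em 480/540) recorded kinetically for 3 min. Fifteen concentrations, triplicates.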
On the technique in general: Calcium assays in cells follow changes in intracellular calcium, usually with a dye or a luminescent sensor.

The target in assay [4] is KiSS-1 receptor (Homo sapiens) (UniProt Q969F8). The assay is described as follows: Human kisspeptin (KISS1R) small molecule agonists, calcium flux assay in KISS1R-HEK293 cells (AID 1920064; active = well fitted curve in the direction sought with a large enough effect in the repeat runs; an effect the other way counts as inactive or inconclusive). Put shortly:
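HEK293 cells stably expressing human KISS1R were loaded with calcium dye for 1 h at 37 C, then given compound; fluorescence (Ex/Em 480/540) was read kinetically for 3 min. Fifteen concentrations, triplicate.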

Assay [5] in a line: G protein-coupled receptor (GPCR) small molecule agonists, calcium flux assay: HEK293 wild type cell line counter screen (AID 1920065). Put shortly:
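Wild-type HEK293 cells plated 18 h, loaded with calcium dye 1 h at 37 C, then compounds added in agonist mode (ATP as positive control). Kinetic fluorescence Ex/Em 480/540 recorded 3 min at 1 sec intervals; 15 concentrations, triplicate.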

Assay [6] can be described thus: p53 small molecule agonists, cell-based qHTS assay with human liver microsomes: qHTS cell viability counter screen (AID 1963579). Note: nearly all actives have a fitted effect of over 45% in size. Put shortly:
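Metabolic activation used human liver microsomes and NADPH, both 0.5 mg/mL final, over 16 hours at 37 C on p53RE-bla cells (4,000/well). Cytotoxicity measured by CellTiter-Glo luminescence, 30 min at room temperature.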

Assay [7] in a line: p53 small molecule agonists, cell-based qHTS assay with rat liver microsomes: qHTS cell viability counter screen (AID 1963580). Note: nearly all actives have a fitted effect of over 45% in size. Put shortly: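 Viability is assessed in parallel with the p53 reporter read: HCT-116 p53RE-bla cells receive compounds plus rat microsomes and NADPH (0.5 mg/mL final apiece), incubate 16 h at 37 C, and then CellTiter-Glo luminescence is recorded.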
A general note: Quantitative high-throughput screening tests each substance at several concentrations.

The nature of assay [8]: p53 small molecule agonists, cell-based qHTS assay: qHTS cell viability counter screen (AID 1963581). Note: nearly all actives have a fitted effect of over 45% in size. Note: potency is the fitted concentration of half-maximal effect. The procedure, abridged: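 p53RE-bla HCT-116 cells, compounds added 5 h after plating and incubated 16 h at 37 C. Cytotoxicity measured in the same wells as intracellular ATP by CellTiter-Glo luminescence after 30 min at room temperature.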
Assay [9] concerns the target 5-hydroxytryptamine receptor 2A (Homo sapiens) (UniProt P28223). The assay can be described thus: 5-hydroxytryptamine receptor 2A (HTR2A) small molecule antagonists, cell-based qHTS assay (AID 1963586). Note: nearly all actives have a fitted effect of over 45% in size. Note: potency is the fitted concentration of half-maximal effect. The procedure, abridged: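 Antagonist-mode intracellular calcium assay: DOI (4 nM) added after 5 min compound pre-incubation at room temperature to dye-loaded HTR2A-CHO cells. Fluorescence followed for 3 min, sampled every second.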

The target of assay [10] is Muscarinic acetylcholine receptor M1 (Homo sapiens) (UniProt P11229). The assay can be described thus: Cholinergic receptor muscarinic 1 (CHRM1) small molecule antagonists, cell-based qHTS assay (AID 1963588). Note: nearly all actives have a fitted effect of over 40% in size. The procedure, abridged: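 CHRM1-CHO calcium-flux assay, antagonist mode. Cells were seeded 18 h, dye-loaded 1 h at 37 C and given compound for 5 min at RT, then acetylcholine was added at 50nM. FDSS fluorescence was read 3 min; 15 concentrations, three runs.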
Muscarinic acetylcholine receptor M1 (Homo sapiens), sequence (P11229 whole entry, looked up): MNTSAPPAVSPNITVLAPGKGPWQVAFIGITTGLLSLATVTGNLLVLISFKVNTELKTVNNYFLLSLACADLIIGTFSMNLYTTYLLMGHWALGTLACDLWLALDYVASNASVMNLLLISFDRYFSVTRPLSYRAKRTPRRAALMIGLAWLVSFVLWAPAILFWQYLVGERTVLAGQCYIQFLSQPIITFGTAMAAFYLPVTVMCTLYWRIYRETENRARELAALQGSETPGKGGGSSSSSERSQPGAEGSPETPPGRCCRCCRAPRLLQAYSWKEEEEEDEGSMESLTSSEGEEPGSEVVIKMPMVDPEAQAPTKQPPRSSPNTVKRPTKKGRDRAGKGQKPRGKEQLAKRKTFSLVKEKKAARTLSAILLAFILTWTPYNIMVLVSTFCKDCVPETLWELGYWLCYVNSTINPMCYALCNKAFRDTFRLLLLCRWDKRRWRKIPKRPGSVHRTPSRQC

Assay [11] has the same target. The assay can be described thus: Cholinergic receptor muscarinic 1 (CHRM1) small molecule agonists, cell-based qHTS assay (AID 1963589). Note: nearly all actives have a fitted effect of over 35% in size. Put shortly: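 CHO cells stably expressing human CHRM1 were loaded with calcium dye for 1 h at 37 C, then compound was added in agonist mode. Intracellular calcium fluorescence was followed kinetically at 1 s intervals. Fifteen concentrations were tested in three independent runs.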

Assay [12] can be described thus: cAMP Responsive Elements (CRE) small molecule agonists, cell-based qHTS assay (AID 1963590). Put shortly: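 CRE-bla HEK 293T cells, 2,000/well in DMEM with 10% dialyzed FBS and 25 mM HEPES, pre-incubated 18 h at 37 C, then exposed to compound 3 h at 37 C. Beta-lactamase reporter read with LiveBLAzer B/G FRET substrate after 2 h at room temperature.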
A short description of assay [13]: cAMP Responsive Elements (CRE) small molecule antagonists, cell-based qHTS assay (AID 1963591; active = well fitted inhibition curve with a large enough effect in the signal ratio in the repeat runs, not every such curve was filed as active; the % refers to the signal ratio). Put shortly: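 CRE-bla HEK293T cells plated 18 h, then given compound plus NKH477 at 0.25 uM final for 3 h at 37C. Beta-lactamase reporter read with LiveBLAzer B/G FRET substrate after 2 h at room temperature.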
In assay [14] the target is Beta-2 adrenergic receptor (Homo sapiens) (UniProt P07550). The assay is described as follows: Adrenergic beta2 receptor (ADRB2) small molecule antagonists, cell-based qHTS assay (AID 1963592). Note: series mostly up to about 92 µM; nearly all actives have a fitted effect of over 50% in size. Put shortly:
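Cells (CHO, stable ADRB2 overexpression) incubated 18-20hr at 37C; compounds added from DMSO; agonist mix (1nM isoproterenol, 100uM IBMX, 25uM Ro-20-1724) added; 0.5hr RT; d2-cAMP and anti-cAMP-cryptate added; 1hr RT; 665/615 nm read.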

Assay [15] has the same target. The assay is described as follows: Adrenergic beta2 receptor (ADRB2) small molecule agonists, cell-based qHTS assay (AID 1963593).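 Note: CHO cells stably overexpressing human ADRB2.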 The procedure, abridged: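 CHO cells stably over-expressing ADRB2 were plated overnight at 37C, then dosed with compounds plus a stimulation mix containing 100uM IBMX and 25uM Ro-20-1724 for 0.5hr at room temperature. cAMP was measured by HTRF competition, 1hr.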

Assay [16] concerns the target D(2) dopamine receptor (Homo sapiens) (UniProt P14416). The assay can be described thus: Dopamine D2 receptor (DRD2) small molecule agonists, cell-based qHTS assay (AID 1963594). Note: nearly all actives have a fitted effect of over 35% in size. The procedure, abridged: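 HEK293 cells stably expressing human DRD2, pre-treated with PDE inhibitor Ro20-1724 (0.1 mM final) and compound 10 min at room temperature, then stimulated with NKH477 (200nM […]) for 30 min. cAMP read by HTRF (665/620 nm).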

For assay [17] the target is unchanged. The assay is described as follows: Dopamine D2 receptor (DRD2) small molecule antagonists, cell-based qHTS assay (AID 1963595; active = well fitted inhibition curve with a large enough effect in the signal ratio in the repeat runs, with a control signal flat; the % refers to the signal ratio). The procedure, abridged: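 Human DRD2 antagonist qHTS measuring cAMP by HTRF. The cells are exposed to compound for 10 min, then to NKH477 (200 nM) and quinpirole (12 nM) for 30 min at RT, with Ro20-1724 (0.1 mM) present throughout.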

In assay [18] the target is 5-hydroxytryptamine receptor 2A (Homo sapiens) (UniProt P28223). The assay can be described thus: 5-hydroxytryptamine receptor 2A (HTR2A) small molecule agonists, cell-based qHTS assay (AID 1963587). Note: nearly all actives have a fitted effect of over 30% in size. The procedure, abridged: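 CHO cells stably expressing human HTR2A, plated 18 h, loaded with calcium dye 1 h at 37 C. Agonist mode: compounds added and intracellular calcium fluorescence recorded kinetically for 2 min at 1 sec intervals.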
5-hydroxytryptamine receptor 2A (Homo sapiens), sequence (P28223 whole entry, looked up): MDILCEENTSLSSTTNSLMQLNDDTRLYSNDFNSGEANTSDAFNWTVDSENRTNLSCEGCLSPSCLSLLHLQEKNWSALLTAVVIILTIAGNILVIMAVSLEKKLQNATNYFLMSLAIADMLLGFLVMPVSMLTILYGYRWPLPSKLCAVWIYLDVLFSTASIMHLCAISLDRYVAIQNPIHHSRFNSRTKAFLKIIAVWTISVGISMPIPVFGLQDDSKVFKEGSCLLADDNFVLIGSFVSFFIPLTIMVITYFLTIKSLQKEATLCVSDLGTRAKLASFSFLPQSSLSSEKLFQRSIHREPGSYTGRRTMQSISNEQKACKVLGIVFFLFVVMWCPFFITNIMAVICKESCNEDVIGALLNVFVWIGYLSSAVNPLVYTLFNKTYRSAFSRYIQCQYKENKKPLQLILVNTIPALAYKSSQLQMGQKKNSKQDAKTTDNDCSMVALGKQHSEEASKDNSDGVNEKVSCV

Beta-2 adrenergic receptor (Homo sapiens), sequence (P07550 whole entry, looked up): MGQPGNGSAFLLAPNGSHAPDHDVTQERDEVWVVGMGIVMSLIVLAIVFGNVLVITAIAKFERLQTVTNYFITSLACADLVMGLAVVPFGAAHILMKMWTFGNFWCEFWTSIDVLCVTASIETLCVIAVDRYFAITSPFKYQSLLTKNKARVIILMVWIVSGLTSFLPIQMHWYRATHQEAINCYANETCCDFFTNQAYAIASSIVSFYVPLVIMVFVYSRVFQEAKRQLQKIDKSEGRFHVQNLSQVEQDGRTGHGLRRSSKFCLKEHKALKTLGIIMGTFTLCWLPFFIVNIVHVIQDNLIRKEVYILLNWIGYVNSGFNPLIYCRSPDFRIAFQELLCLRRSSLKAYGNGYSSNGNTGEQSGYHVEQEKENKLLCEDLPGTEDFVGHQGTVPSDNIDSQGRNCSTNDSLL
Gonadotropin-releasing hormone receptor (Homo sapiens), sequence (P30968 whole entry, looked up): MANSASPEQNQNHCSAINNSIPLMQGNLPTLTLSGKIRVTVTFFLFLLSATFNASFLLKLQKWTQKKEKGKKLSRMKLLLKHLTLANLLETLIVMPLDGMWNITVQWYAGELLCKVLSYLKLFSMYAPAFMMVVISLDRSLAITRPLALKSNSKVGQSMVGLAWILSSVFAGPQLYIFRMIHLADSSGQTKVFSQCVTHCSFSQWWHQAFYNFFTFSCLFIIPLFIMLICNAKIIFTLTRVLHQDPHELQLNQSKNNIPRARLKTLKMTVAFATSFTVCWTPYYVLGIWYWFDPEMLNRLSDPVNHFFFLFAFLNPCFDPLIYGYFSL
KiSS-1 receptor (Homo sapiens), sequence (Q969F8 whole entry, looked up): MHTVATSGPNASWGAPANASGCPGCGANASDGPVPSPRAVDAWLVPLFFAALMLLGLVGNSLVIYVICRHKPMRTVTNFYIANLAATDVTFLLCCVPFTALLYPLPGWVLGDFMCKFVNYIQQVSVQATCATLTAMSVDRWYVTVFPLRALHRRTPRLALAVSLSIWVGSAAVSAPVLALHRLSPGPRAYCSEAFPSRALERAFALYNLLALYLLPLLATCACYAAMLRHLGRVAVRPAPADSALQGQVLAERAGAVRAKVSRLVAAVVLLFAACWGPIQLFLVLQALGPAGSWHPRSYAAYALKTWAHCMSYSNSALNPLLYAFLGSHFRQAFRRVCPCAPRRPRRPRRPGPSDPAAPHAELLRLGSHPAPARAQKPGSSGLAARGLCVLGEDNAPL
D(2) dopamine receptor (Homo sapiens), sequence (P14416 whole entry, looked up): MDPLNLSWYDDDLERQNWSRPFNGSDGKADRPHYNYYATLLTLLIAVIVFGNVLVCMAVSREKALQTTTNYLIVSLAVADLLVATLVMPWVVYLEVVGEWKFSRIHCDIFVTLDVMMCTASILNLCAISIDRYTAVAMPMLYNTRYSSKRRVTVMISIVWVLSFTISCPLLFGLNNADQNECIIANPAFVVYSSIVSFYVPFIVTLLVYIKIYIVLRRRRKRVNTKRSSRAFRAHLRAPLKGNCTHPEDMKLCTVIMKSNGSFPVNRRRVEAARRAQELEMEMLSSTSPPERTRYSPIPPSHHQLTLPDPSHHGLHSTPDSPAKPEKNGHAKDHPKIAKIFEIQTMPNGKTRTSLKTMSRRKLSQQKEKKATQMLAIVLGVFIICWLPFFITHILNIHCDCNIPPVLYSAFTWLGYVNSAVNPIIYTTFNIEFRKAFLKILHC

Turning to `CCCCCCCCCCCCCCCCO`, the Potency result in assay [1], in [2], in assay [3], in assay [4], in assay [5] and in assay [6] was “inactive” throughout. Also, the Potency result in [7], in [8], in [9], in [10], in assay [11] and in assay [12] was “inactive” throughout. In addition, the Potency result in assay [13], in assay [14], in assay [15], in assay [16] and in [17] was “inactive” throughout.
As for `CC(=O)O[C@]1(C(C)=O)CC[C@H]2[C@@H]3C=C(Cl)C4=CC(=O)[C@@H]5C[C@@H]5[C@]4(C)[C@H]3CC[C@@]21C`, the Potency entry in assay [1], in assay [2], in assay [3], in assay [4], in [5] and in [6] was “inactive” each time. Also, the Potency result in assay [7], in [8], in assay [14], in assay [15], in assay [16] and in assay [17] was “inactive” each time.
In the case of `CC(C)[C@@H]1CC[C@@H](C)C[C@H]1O`, the Potency entry in assay [1], in assay [2], in assay [3], in assay [4], in [5] and in assay [6] was “inactive” each time. The Potency result in [7], in assay [8], in [9], in assay [18], in assay [10] and in [11] was “inactive” in each case. Further, the Potency entry in assay [12], in [13], in assay [14], in assay [15], in assay [16] and in assay [17] was “inactive” each time.
Take `CCn1cc(C(=O)O)c(=O)c2ccc(C)nc21`: the Potency result in [1], in assay [2], in [3], in assay [4], in assay [5] and in [8] was “inactive” each time. In addition, the Potency entry in [18], in assay [10], in assay [11], in assay [14], in assay [15] and in [16] was “inactive” each time. In addition, the Potency entry in assay [17] is “inactive”. The Potency result in [9] was “inactive and 3.34 µM (active)”.
`O=C(O)c1cc(C(=O)O)cc(S(=O)(=O)O)c1`: the Potency entry in assay [1], in assay [2], in assay [3], in [4], in [5] and in assay [6] was “inactive” throughout. Also, the Potency result in assay [8], in assay [9], in assay [18], in [10], in assay [11] and in [12] was “inactive” in each case. In addition, the Potency entry in [13], in assay [14], in assay [15], in assay [16] and in assay [17] was “inactive” in each case.
Consider `O=C(O)CCC(=O)O`, for which the Potency entry in assay [1], in [2], in assay [3], in assay [4], in assay [5] and in assay [6] was “inactive” throughout. Moreover, the Potency entry in assay [7], in assay [9], in assay [18], in assay [10], in assay [11] and in assay [12] was “inactive” each time. The Potency result in [13], in [14], in assay [15], in assay [16] and in [17] was “inactive” in each case. Besides, the Potency in assay [8] is 42.1 µM (active) and inactive.
Turning to `N=C(N)c1ccc(OCCCCCOc2ccc(C(=N)N)cc2)cc1`, the Potency entry in assay [1], in assay [2], in [3], in assay [4], in assay [5] and in [6] was “inactive” throughout. The Potency entry in assay [7], in assay [8], in assay [12], in assay [13], in assay [14] and in [15] was “inactive” in each case. Also, the Potency result in [16] and in assay [17] was “inactive” throughout.
On to `CCCOCC(C)O` (stereo not drawn), for which the Potency entry in assay [1], in assay [2], in assay [3], in [4], in assay [5] and in [6] was “inactive” in each case. For the same compound, the Potency entry in assay [7], in [8], in [9], in assay [18], in [10] and in [11] was “inactive” throughout. Further, the Potency result in assay [12], in [13], in assay [14], in assay [15], in assay [16] and in [17] was “inactive” in each case.
